# From PubChem BioAssay
# Pyk2 oligo antag = blocks oligomerization of human Pyk2 in cells. Q293 cells, Pyk2 FERM NanoBiT luminescence; active compounds read low. z-score (the deposit names both 25 µM and 10 µM). Q14289. AID 1347419. hit rate 0.83% among 99,000;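 active = Z-score of -3 or lower, scaled per plate to the spread of control and sample wells; inactive = z-score above -3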;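 note: negative z-score means lost luminescence so less FERM oligomerization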
# Target sequence (Q14289 whole entry, looked up): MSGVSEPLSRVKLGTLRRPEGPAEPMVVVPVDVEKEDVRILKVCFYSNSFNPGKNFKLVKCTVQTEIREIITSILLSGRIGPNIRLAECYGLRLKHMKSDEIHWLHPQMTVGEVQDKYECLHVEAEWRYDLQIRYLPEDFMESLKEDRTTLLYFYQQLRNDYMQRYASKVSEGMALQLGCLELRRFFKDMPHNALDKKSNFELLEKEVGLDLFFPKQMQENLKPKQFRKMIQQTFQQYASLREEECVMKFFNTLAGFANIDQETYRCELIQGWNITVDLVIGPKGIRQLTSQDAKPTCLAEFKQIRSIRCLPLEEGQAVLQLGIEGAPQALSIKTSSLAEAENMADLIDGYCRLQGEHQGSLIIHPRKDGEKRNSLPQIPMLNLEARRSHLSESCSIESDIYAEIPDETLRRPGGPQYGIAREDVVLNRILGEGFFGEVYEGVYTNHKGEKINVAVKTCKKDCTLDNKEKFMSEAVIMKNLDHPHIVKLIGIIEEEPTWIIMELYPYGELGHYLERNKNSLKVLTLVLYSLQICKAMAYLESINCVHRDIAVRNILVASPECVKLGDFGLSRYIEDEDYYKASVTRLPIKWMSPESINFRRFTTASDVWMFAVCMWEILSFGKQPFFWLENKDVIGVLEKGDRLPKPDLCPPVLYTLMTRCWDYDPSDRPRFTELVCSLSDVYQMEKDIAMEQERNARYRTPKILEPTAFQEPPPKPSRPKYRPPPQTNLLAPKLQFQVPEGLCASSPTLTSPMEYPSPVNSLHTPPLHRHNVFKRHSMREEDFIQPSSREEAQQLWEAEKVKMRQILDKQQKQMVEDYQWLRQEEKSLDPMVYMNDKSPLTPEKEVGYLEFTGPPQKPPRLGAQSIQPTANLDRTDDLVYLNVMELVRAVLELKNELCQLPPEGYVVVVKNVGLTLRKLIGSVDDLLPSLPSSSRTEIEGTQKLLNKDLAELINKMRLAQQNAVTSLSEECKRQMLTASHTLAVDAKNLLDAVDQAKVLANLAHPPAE
# CYP2C9 activ = activators of human CYP2C9 | activation factor at 5 µM | recombinant CYP2C9, luciferin-H conversion, luminescence; active compounds read high; factor 1 = untreated enzyme, 0 = blocked | P11712 | hit rate 1.4% among 96,000;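 active = activation factor of 2 or more for CYP2C9 at a 5 µM dose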;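 note: 0 = sulfaphenazole-blocked wells and 1 = vehicle-only wells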
# CYP2C19 act = activators of human cytochrome P450 2C19. recombinant CYP2C19, luciferin-H EGE luminescence; active compounds read high; 0 = fully inhibited enzyme, 1 = untreated enzyme. activation factor at 5 µM. AID 1025. P33261. 96,000 tested, under 10 active;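 active = activation factor of at least 2 at 5 µM in the primary screen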;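 note: 0 = wells with 2.5 mM tranylcypromine and 1 = vehicle-only wells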
# CYP2C9 inh = inhibitors of human CYP2C9; CYP2C9 Supersomes, luciferin-H conversion, luminescence; hit rate 20% among 96,000; P11712; AID 777; inhibition, % at 5 µM;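 active = blocking of liver enzyme CYP2C9 beyond about 50% at 5 µM, limit read from the data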
# CYP2C19 inhib = blocks human cytochrome P450 2C19. CYP2C19 Supersomes, luciferin-H EGE luminescence, 30 min. P33261. inhibition, % at 5 µM. hit rate 21% among 96,000;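 active = CYP2C19 inhibition above a set limit at 5 µM in the primary screen, cut at about 50% in these data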;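 note: plate controls were negative control wells for no effect and 2.5 mM tranylcypromine positive control for full effect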
# An asterisk follows results filed as active; nt = no result given. A selection: hits, their analogues and other compounds. The true share with any hit is near 28%.
SMILES,Pyk2 oligo antag,CYP2C9 activ,CYP2C19 act,CYP2C9 inh,CYP2C19 inhib
Cc1cc(C)c(C#N)c(=N)o1,0.83,1,0.9,-0.5,6.1
COc1ccccc1CC(NC(C)=O)C(=O)NC1CCN(c2nnnn2-c2ccccc2)CC1 (stereo not drawn),0.37,1.1,1,-10.2,-3.0
O=C(CCSCCc1ccccn1)Nc1ccc(Br)cn1,0.06,0.7,0.7,33.9,27.1
CC(=O)Nc1ccc(OC(F)(F)C(F)C(F)(F)F)c(NC(C)=O)c1 (stereo not drawn),0.48,1.1,1.2,-14.9,-16.0
CCn1c(SCC(=O)NCCOC)nc2sc(C)c(C)c2c1=O,nt,1.1,1.1,-11.7,-8.9
COC(=O)C1=C(CSc2nccn2C)NC(=O)NC1c1cc(C)ccc1C (stereo not drawn),0.81,0.7,0.5,27.6,48.8
COc1cccc(CNS(=O)(=O)c2cn(C)cn2)c1,0.25,0.9,0.8,5.0,18.1
COC(=O)CCN(C(=O)c1cc(OC)c(OC)c(OC)c1)c1ccccn1,0.17,0.8,0.5,20.3,48.0
COc1cc2c(cc1OC)CN(CC(=O)Nc1ccc(C#N)cc1)CC2,1.13,0.8,0.8,23.8,22.6
CC1CCCC(n2c(=S)[nH]c3ccccc3c2=O)C1C (stereo not drawn),-0.55,0.8,0.5,15.4,53.8*
O=C(NC1CC2CCCC(C1)N2C(=O)NC1CCCCC1)c1ccccc1 (stereo not drawn),-0.67,1,1,0.0,2.4
O=C(NCCc1ccc(S(=O)(=O)N2CCCC2)cc1)c1cccs1,1,0.4,0.6,62.3*,39.8
Cc1ccc(S(=O)(=O)N/N=C/c2cn(C)nc2C)cc1,0.89,0.4,0.5,64.0*,50.6*
CC(Sc1ccc(Cl)cc1)C(=O)NCc1cccnc1 (stereo not drawn),0.4,0.7,0.5,33.1,50.7*
CCn1c(SCC(=O)N/N=C/C=C\c2ccccc2[N+](=O)[O-])nc2ccccc21,-1.65,1.5,1,-51.1,-4.8
Cc1nnc(SCC(=O)Nc2ccccc2)n1CCc1ccccc1,0.17,0.9,0.7,13.9,33.7
CCN(C1CCCCC1)S(=O)(=O)c1ccc(S(=O)(=O)NCCc2ccncc2)cc1,-0.76,0,0,99.5*,95.8*
Cc1ccc(Cn2nnc3c(=O)[nH]c(C4CCN(C(=O)Cc5cccs5)CC4)nc32)cc1,-0.79,0.1,0.5,89.1*,48.4
CCOC(=O)C1CCN(S(=O)(=O)c2ccc(Cl)cc2OC)CC1,0.67,1.4,0.2,-43.0,84.2*
COc1ccc(N(CC(=O)NCc2ccccc2)S(=O)(=O)c2c(C)nn(C)c2C)cc1,nt,0.7,0.2,30.5,85.0*
CC(C)(C)OC(=O)N1CCCC(C(=O)CC#N)C1 (stereo not drawn),-0.25,0.3,0.6,66.5*,37.2
CC1(C)CC(=O)C2=C(C1)OC(c1ccc(O)cc1)C(C#N)=C2N (stereo not drawn),-0.5,nt,nt,nt,nt
Cc1c(C(=O)OC(C)C)[nH]c2c1C(=O)CC(C)(C)C2,-1.38,0.2,0.2,75.5*,75.3*
COc1ccc(NC2CC(=O)N(C(C)C)C2=O)cc1 (stereo not drawn),0.67,0.8,0.8,19.2,23.9
Clc1ccc(CN2CCN(c3ncnc4scc(-c5cccs5)c34)CC2)cc1,-1.94,0.7,0.2,29.3,83.5*
SMILES,Pyk2 oligo antag,CYP2C9 activ,CYP2C19 act,CYP2C9 inh,CYP2C19 inhib
CCOc1ccc(-c2cc(C(=O)NCCCN3CCN(CC)CC3)c3ccccc3n2)cc1,-0.79,0.8,1.1,18.8,-7.0
O=S(=O)(c1cc(Cl)ccc1Cl)N1CCCC1,0.01,3.5*,0.4,-248.3,55.9*
Clc1cccc(Cl)c1/C=C/c1nc2ccccc2[nH]1,-2.27,0.2,0.7,84.3*,32.0
Cc1ccc(/C(O)=C2/C(=O)C(=O)N(CCCn3ccnc3)C2c2ccccn2)cc1 (stereo not drawn),nt,0.8,0.9,20.3,11.4
CCOc1ccc(N=c2oc3cc(O)ccc3cc2C(=O)NCC2CCCO2)cc1 (stereo not drawn),-1.93,0.6,1.2,42.3,-22.5
O=C(NNC(=O)c1ccccc1-n1cccc1)c1ccc(Cl)c(Cl)c1,-0.19,1.5,0.5,-49.2,50.4*
COc1ccc(/C=C/C(=O)c2ccccc2)cc1COc1ccc(F)cc1,-0.62,0.4,0.8,64.8*,16.2
COc1ccc(-c2nc(C#N)c(NCCCN3CCOCC3)o2)cc1,nt,0.5,0.6,49.1,35.5
CC1Cc2ccccc2N1C(=O)CSc1nc2ccccc2n1CC(=O)N1CCOCC1 (stereo not drawn),3.37,0.6,1,43.7,-2.2
Cc1nc(-c2ccccc2)sc1C(=O)CSc1ccc(F)cc1,-0.1,0.1,0.4,86.5*,64.2*
Cc1c(Cl)cccc1NC(=O)c1cc(-c2ccccc2O)n[nH]1,-0.83,2.7*,0.8,-168.0,17.2
O=C(CCN1C(=O)COc2ccccc21)NCc1ccco1,0.52,0.9,0.1,8.1,93.7*
CN(CCC#N)C(=O)CSc1ncnc2sc(-c3ccccc3)cc12,-1.22,0.5,0.6,50.5*,40.0
Cc1ccc(CNC(=O)C2CCC(=O)N2C2CCCCC2)cc1 (stereo not drawn),0.6,1,0.7,-1.9,32.4
COc1ccc(NC(=O)C2CCN(Cc3cnn(-c4ccccc4)c3-n3cccc3)CC2)cc1OC,-0.95,0.6,0.9,41.4,7.7
O=C(NNC1=C(C(=O)C(F)(F)F)CCC1)c1ccccc1O,-1.74,0.2,0.7,84.6*,25.6
CC1CCc2c(sc3ncn4c(SCC(=O)NCc5ccco5)nnc4c23)C1 (stereo not drawn),1.89,0.4,0.6,58.1*,36.2
CCc1ccc2[nH]c(=O)c(CN(Cc3ccccc3OC)Cc3nnnn3Cc3ccco3)cc2c1,1.8,0,0.4,96.3*,57.9*
Cc1cc(C(=O)CSc2nnc(-c3ccccc3)n2C)c(C)n1C,0.72,1,0.2,1.2,78.2*
CCOCCCNc1nc2c(c(=O)n(C)c(=O)n2C)n1CCCc1ccccc1,1.59,0.2,0.3,81.8*,68.2*
COc1ccc(C(=O)NCCc2nnc(SCc3nc4ccccc4c(=O)[nH]3)n2C)cc1,0.74,0.2,1.1,84.1*,-6.4
CC1(C)OC(=O)C(C(c2ccccc2)C(C#N)C(N)=O)=C(O)O1 (stereo not drawn),0.91,1.2,1.2,-22.1,-20.0
Cc1csc2nc(CNS(=O)(=O)N(C)C)cn12,nt,1,1,2.0,3.4
O=C(CN(Cc1ccc(F)cc1)C(=O)c1ccco1)NCc1ccc(F)cc1,-1.1,0.7,0.2,26.4,83.4*
O=C(CN1CCC(NC(=O)Nc2ccccc2-c2ccccc2)CC1)NCc1ccco1,0.73,0.4,0.5,57.9*,46.0
CCOc1ccccc1N=c1oc2cc(O)ccc2cc1C(=O)NCC1CCCO1 (stereo not drawn),0.21,0.5,1,53.4*,1.8
CCc1ccc(C2=Nn3c(nnc3-c3cccs3)SC2)cc1,-2.57,1,1.1,-3.5,-8.2
COC(=O)CSC(C(=O)Nc1ccc(C)c(C)c1)c1ccccc1 (stereo not drawn),-0.65,0.4,0.1,59.6*,91.6*
CCC(=O)c1cc2c(cc1NC(=O)c1ccc(C)cc1)OCCO2,-0.18,0.8,1,22.8,-0.8
COc1ccccc1C1C=C(c2ccc(C)cc2)Nc2nnnn21 (stereo not drawn),0.83,0.3,0.1,70.8*,85.2*
